Molecules are shown by their SMILES. Records with an inconclusive call do not appear. Where a call stands in place of a potency, no number is given. Active and inactive are the calls of the source. The call rests on the fitted dose curve; in most records, active means well fitted cell-killing curve with a large enough effect; inconclusive means small, poorly fitted or top-dose-only effect; inactive means flat fitted curve, though single readings scatter.

Results on twelve compounds are retold here after PubChem BioAssay (NCATS).
Potency means the concentration at half of the fitted maximal effect.

The assay in a line: Identifying Small Molecule Inhibitors of Pancreatic Cancer Stem Cells (SN12C, Adherent) (AID 1259358).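 Further: cell survival measured after 48 h of compound exposure.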 As to conditions: viability/growth inhibition; series mostly up to 46.1 µM. From the text:
Progenitor-like cancer cells, often referred to as cancer stem cells (CSC), are believed to be the drivers of therapeutic resistance and rapid recurrence. CSCs are postulated to reside in specific niches characterized by low oxygen tension, limited nutrient supply, and high redox load. Selectively targeting CSC, alone or in combination with cytotoxic agents, as a means to produce durable remissions is an appealing concept. Modeling these cells in in vitro setting is an important step in finding new therapies and/or targets. Multiple reports highlight that forcing cells in culture into 3-dimensionaly architectures (spheroids) re-establishes key progenitor-like transcriptional signatures. Pancreatic cancer is among the diseases with the most dismal outlook which is driven, largely, by recurance following front-line therapies. […] In hopes of deriving new insight into the targeting of these pancreatic CSCs we examined three established pancreatic cancer cell lines in cytotoxicity assays versus a collection of approved and investigational drugs. Importantly, we screened these lines as traditional monolayer (2D) and spheroid (3D) formats to gain an appreciation of agents with differential activity.
Multicellular tumor spheroids from Panc1, MiaPaCa-2, and the primary low-passage tissue culture line SB.06 were seeded in stem cell media (SCM) in nonadherent 6-well plates coated with hydrogel (Corning Life Sciences, Chelmsford, Mass) and pancreatic spheres generated for 14 days before screening. Cells were seeded into 1536-well solid-bottom white tissue culture treated Greiner Bio One Plates (789173-F) using a MultiDrop Combi (Thermofisher Scientific) dispenser and a small sterile cassette. One column was media alone to be used as a :"no cells" control. The plates were then covered with sterilized stainless steel gasketed lids from Kalypsys. After allowing cells to attach for 4 hours, 23 nL of test compound or control (negative control DMSO and positive control 9.2 uM Bortezomib-final) were added from a 1536-well polypropylene compound source plate to each well using a 1536 head pin tool from Kalypsys. Cells were then incubated for 48 hours at 37C, 95% relative humidity and 5% CO2. After 48 hours, plates were removed from the incubator and 3 uL of CellTiter-Glo (Promega) was added using an Aurora Flying Reagent Dispenser Bioraptor. Plates were incubated at room temperature for 10 minutes prior to reading the luminescence on the Viewlux (PerkinElmer). The relative luciferase units are used to calculate the percent activity using the activity of DMSO in the cells and no cells columns for normalization of no inhibition and full inhibition respectively.
For the compound `CNC1CCN(C(Cc2cccc(-c3ccncc3)c2)C(=O)c2sc3c(F)ccc(F)c3c2Cl)CC1` (configuration not stated), the Potency was 26.4 µM (active).
For the compound `CN(NC(=O)CC(=O)NN(C)C(=S)c1ccccc1)C(=S)c1ccccc1`, the Potency result was “inactive”.
For `CCOc1cc2ncc(C#N)c(Nc3ccc(OCc4ccccn4)c(Cl)c3)c2cc1NC(=O)/C=C/CN(C)C`, the Potency is 0.418 µM (active).
With `O=c1cc(C2=CC=CC3Sc4ccccc4SC23)oc(N2CCOCC2)c1` (configuration not stated), the Potency entry is “inactive”.
In the case of `C[C@@H]1CCN(C(=O)CC#N)C[C@@H]1N(C)c1ncnc2[nH]ccc12`, the Potency result was “inactive”.
On to `O=C(O)CC/C=C\CC[C@H]1[C@@H](N2CCCCC2)[C@@H](O)C[C@@H]1OCc1ccc(-c2ccccc2)cc1`, for which the Potency result is “inactive”.
Regarding `NC(=O)Nc1cc(-c2ccc(CN3CCOCC3)c(F)c2)sc1C(=O)N[C@H]1CCCNC1`, the Potency is 0.833 µM (active).
Turning to `CCC1(O)CC2CN(CCc3c([nH]c4ccccc34)[C@@](C(=O)OC)(c3cc4c(cc3OC)N(C=O)[C@H]3[C@](O)(C(=O)OC)[C@H](OC(C)=O)[C@]5(CC)C=CCN6CC[C@]43[C@@H]65)C2)C1` (some centres not stated), the Potency is 1.18 µM (active).
With `CCC1(Cc2ccc(N)cc2)CCC(=O)NC1=O` (configuration not stated) the entry was “inactive”.
With `CCCCCCCCCCCCCCCCCCOP(=O)([O-])OC1CC[N+](C)(C)CC1` the entry was “inactive”; with `Cc1nnc(C(C)C)n1C1CC2CCC(C1)N2CC[C@H](NC(=O)C1CCC(F)(F)CC1)c1ccccc1` (some centres not stated), “inactive”.
For the compound `CC(NC(=O)Cc1cc(F)cc(F)c1)C(=O)NC(C(=O)OC(C)(C)C)c1ccccc1` (configuration not stated), the Potency entry was “inactive”.
